Screening data (PubChem BioAssay)
Shiga inhibitor = blocks Shiga toxin action in Vero cells; Vero cells, Shiga toxin protein synthesis inhibition reporter; 9.2% of 290,000 active; inhibition, % at 38.7 µM; in the data active = inhibition mostly above about 28%, no sharp cut-off; inactive = mostly below about 43%; note: 0% is about no effect
NS1 function inh = inhibitors of influenza NS1 protein function. Potency, µM (top dose mostly 46.1 µM), without a hit: at the highest dose activity, positive = more growth. AID 2326. 0.4% of 270,000 active; note: potency is the fitted concentration of half-maximal effect; actives are rising curves; nearly all actives have a fitted effect of over 50% in size
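Growth recovery, yeast-based: influenza A NS1 expressed in S. cerevisiae causes slow growth, and suppressors are detected by OD600. The parent strain without NS1 is used as positive control.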
SARS PLpro yeast = inhibitors of SARS-CoV papain-like protease in yeast; Potency, µM (titrated, usually from 32.9 µM), for the others: top-dose activity, positive = growth rescue, actives largely listed as activators; AID 485353; 0.19% of 330,000 active; S. cerevisiae expressing SARS-CoV PLpro, growth rescue; note: potency is the fitted concentration of half-maximal effect; 0% is about no effect; nearly all actives have a fitted effect of over 55% in size
TbPYK inhibitor = T. brucei pyruvate kinase inhibition. 0.12% of 410,000 active. Q57TT1. AID 624173. TbPYK enzyme, Kinase-Glo Plus ATP luminescence, 45 min. Potency, µM (top dose mostly 76.8 µM), for inactives: top-dose activity, negative = inhibition, actives largely listed as inhibitors; active = well fitted curve in the direction sought with a large enough effect; inconclusive = small, poorly fitted or top-dose-only effect, or another doubt; inactive = no such curve, though single readings can be large; an effect the other way counts as inactive or inconclusive; note: potency is the fitted concentration of half-maximal effect; % is set by controls: 0 for no effect and ±100 for the full control effect; nearly all actives have a fitted effect of over 50% in size
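Activity of T. brucei pyruvate kinase was followed by Kinase-Glo Plus luminescence after the enzyme reacted 45 min at room temperature with 130 uM ADP (final) and substrate. Test compounds were added before ADP at multiple concentrations.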
LmPK inhibitor = blocks Leishmania mexicana pyruvate kinase activity | Potency, µM (highest dose often 57.5 µM), without a hit: at the highest dose activity change, negative = inhibition, hits mostly inhibitors | 0.37% of 290,000 active | purified LmPK, Kinase-Glo ATP luminescence, 1 h | Q27686; active = well fitted curve in the direction sought with a large enough effect; inconclusive = small, poorly fitted or top-dose-only effect, or another doubt; inactive = no such curve, though single readings can be large; an effect the other way counts as inactive or inconclusive; note: potency is the fitted concentration of half-maximal effect; % is set by controls: 0 for no effect and ±100 for the full control effect
Target sequence (Q27686 whole entry, looked up): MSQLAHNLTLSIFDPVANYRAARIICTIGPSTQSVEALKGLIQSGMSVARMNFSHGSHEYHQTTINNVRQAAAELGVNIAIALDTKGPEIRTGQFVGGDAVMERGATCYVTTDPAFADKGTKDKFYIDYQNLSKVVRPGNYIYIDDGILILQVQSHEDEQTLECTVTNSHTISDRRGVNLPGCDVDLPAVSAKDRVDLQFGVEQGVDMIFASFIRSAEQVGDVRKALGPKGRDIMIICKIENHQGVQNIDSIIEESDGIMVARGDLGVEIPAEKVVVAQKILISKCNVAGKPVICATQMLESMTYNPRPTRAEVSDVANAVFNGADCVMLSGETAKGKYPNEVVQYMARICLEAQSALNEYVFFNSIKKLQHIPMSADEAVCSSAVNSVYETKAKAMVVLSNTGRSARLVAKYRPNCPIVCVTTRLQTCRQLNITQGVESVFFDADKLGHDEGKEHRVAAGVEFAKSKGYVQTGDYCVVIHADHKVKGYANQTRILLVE
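Kinase-Glo luminescence read after 1 h RT reaction of 0.1 nM LmPK with 0.5 mM PEP and 0.1 mM ADP. Activity scaled between uninhibited and enzyme-free controls.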
CHX counter = affects cycloheximide protein synthesis inhibition readout, counter-screen. cell reporter, cycloheximide protein synthesis inhibition counterscreen. max response, %. 12% of 300,000 active. AID 2314; in the data active = max response mostly above about 13%, no sharp cut-off; inactive = mostly below about 14%; note: read at 38.3 µM for the half of the compounds with a filed dose; 0% is about no effect
Active calls of the source: *; ? = inconclusive; nt = not tested or not shown; + = active, no number. This is one part of a sample in which hits are shown more often than they occur. Unless noted, calls come from the whole dose curve.

SMILES	Shiga inhibitor	NS1 function inh	SARS PLpro yeast	TbPYK inhibitor	LmPK inhibitor	CHX counter
Cc1ccc(NC(=S)NC(=O)C2CCC2)cc1C	101*	-7%	-4%	4%	1%	53*
CCCCOc1cccc(C(=O)N(Cc2ccc(Br)o2)C2CCS(=O)(=O)C2)c1 (configuration not stated)	nt	nt	nt	-4%	nt	nt
O=C(/C(C=Nc1ccc(Br)cc1)=C(/O)c1ccco1)C(F)(F)F	+	-35%	5%	-1%	5%	42*
CCOC(=O)Cc1csc(NC(=O)c2ccncc2)n1	7	-8%	8%	-15%	-3%	-4
CCOC(=O)c1cnc(SCc2cccc(C)c2)nc1N	54*	11%	-5%	-13%	4%	53*
Cc1ccc2c(c1)sc(=NC(=O)C1CC1)n2C	89*	-5%	-4%	1%	-5%	45*
CC(C)CC(=O)Nc1nnc(S(=O)(=O)N2c3ccccc3CC2C)s1 (configuration not stated)	-5	-2%	2%	1%	2%	-1
O=C(Nc1ccc(C(=O)N2CCCC2)cc1)c1ccccc1F	66*	4%	-6%	?	14µM*	36*
Cc1nc(Nc2ccccc2)sc1-c1ccccc1	88*	-5%	-54%	-5%	-9%	35*
CCc1ccc(NC(=O)C(=O)NCCN2CCN(Cc3ccc([N+](=O)[O-])cc3)CC2)cc1	-4	-3%	21%	-7%	-1%	11*
CCCn1nnc(NC(=O)c2ccc(-c3cc(Cl)ccc3Cl)o2)n1	13	nt	0%	1%	-1%	12
